# Measured values: PubChem BioAssay (NCATS)
# Several values for one entry are separate records, joined by “and”; a condition that tells them apart may be missing. Equal entries are not always repeated. A number with no mark means an inactive call. Results filed as inconclusive are left out. Where a call stands in place of a potency, no number is given. Activity calls are given as the source filed them. Unless noted, the call rests on the fitted dose curve; in most records, active means well fitted curve in the direction sought with a large enough effect; inconclusive means small, poorly fitted or top-dose-only effect, or another doubt; inactive means no such curve, though single readings can be large; an effect the other way counts as inactive or inconclusive.
# Columns and labels:
# [1] = AP1 Signaling Pathway (AID 357; active means well fitted curve in either direction with a large enough effect, not every such curve was filed as active;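 further: ME-180 reporter cells stimulated with EGF at its EC50 level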)
# In short: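 Read-out was the 460nm/530nm emission ratio (excitation 405nm) after CCF4 loading for 2.5 hours at room temperature. Cells carried an AP-1-driven beta-lactamase reporter, were stimulated with EC50 EGF plus compound for 5 hours, and AC50 values came from titrations.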
# [2] = target: Cytochrome P450 1A2 (Homo sapiens) (UniProt P05177); test: p450-cyp1a2 (AID 410; calls by dose curve; further: potency means the concentration at half of the fitted maximal effect)
# Chain of Cytochrome P450 1A2 (Homo sapiens) (P05177 whole entry, looked up): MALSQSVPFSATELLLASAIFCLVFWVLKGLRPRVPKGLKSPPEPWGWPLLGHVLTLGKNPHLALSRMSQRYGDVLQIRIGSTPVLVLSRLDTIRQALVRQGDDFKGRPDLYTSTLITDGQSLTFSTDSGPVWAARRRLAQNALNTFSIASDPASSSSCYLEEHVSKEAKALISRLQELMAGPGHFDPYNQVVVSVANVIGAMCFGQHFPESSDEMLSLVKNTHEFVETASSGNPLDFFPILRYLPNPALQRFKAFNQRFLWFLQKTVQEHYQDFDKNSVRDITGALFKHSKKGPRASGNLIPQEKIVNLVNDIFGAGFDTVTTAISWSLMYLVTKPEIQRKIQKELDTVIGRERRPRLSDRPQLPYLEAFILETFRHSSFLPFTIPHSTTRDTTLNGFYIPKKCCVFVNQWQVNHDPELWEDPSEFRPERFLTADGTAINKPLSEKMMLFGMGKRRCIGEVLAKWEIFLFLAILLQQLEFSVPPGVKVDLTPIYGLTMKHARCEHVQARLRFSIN
# In short: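 20nM CYP1A2, 100uM Luciferin-ME (=Km), 100mM KPO4; cpd 10 min RT; +NADPH regen, 60 min RT; stop/detect 20 min; luminescence. Normalized to furafylline 57 uM = full inhibition.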
# [3] = NFAT Signaling Pathway (AID 444; active means well fitted curve in either direction with a large enough effect, not every such curve was filed as active;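 further: carbachol stimulus at about its EC50 of 1 µM final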); settings: Jurkat NFAT-bla M1, carbachol, beta-lactamase ratio, 5 h
# In short: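 Jurkat cells carrying an NFAT-driven β-lactamase reporter and co-transfected muscarinic M1 receptor were treated with compound plus carbachol (1 uM final, an EC50 level) for 5 h at 37 °C. CCF4 loading followed for 1 h at RT; 460/530 nm ratio gave %activity.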
# [4] = target: Glucocorticoid receptor (Homo sapiens) (UniProt P04150); test: GR-GFP Redistribution (AID 450;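 active means compounds whose dose series gives a full or clear partial fitted curve of increased nuclear translocation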; further: potency means the concentration at half of the fitted maximal effect); settings: U2OS GR-GFP nuclear translocation, laser cytometry, 2 h
# Chain of Glucocorticoid receptor (Homo sapiens) (P04150 whole entry, looked up, the tested form may be a part): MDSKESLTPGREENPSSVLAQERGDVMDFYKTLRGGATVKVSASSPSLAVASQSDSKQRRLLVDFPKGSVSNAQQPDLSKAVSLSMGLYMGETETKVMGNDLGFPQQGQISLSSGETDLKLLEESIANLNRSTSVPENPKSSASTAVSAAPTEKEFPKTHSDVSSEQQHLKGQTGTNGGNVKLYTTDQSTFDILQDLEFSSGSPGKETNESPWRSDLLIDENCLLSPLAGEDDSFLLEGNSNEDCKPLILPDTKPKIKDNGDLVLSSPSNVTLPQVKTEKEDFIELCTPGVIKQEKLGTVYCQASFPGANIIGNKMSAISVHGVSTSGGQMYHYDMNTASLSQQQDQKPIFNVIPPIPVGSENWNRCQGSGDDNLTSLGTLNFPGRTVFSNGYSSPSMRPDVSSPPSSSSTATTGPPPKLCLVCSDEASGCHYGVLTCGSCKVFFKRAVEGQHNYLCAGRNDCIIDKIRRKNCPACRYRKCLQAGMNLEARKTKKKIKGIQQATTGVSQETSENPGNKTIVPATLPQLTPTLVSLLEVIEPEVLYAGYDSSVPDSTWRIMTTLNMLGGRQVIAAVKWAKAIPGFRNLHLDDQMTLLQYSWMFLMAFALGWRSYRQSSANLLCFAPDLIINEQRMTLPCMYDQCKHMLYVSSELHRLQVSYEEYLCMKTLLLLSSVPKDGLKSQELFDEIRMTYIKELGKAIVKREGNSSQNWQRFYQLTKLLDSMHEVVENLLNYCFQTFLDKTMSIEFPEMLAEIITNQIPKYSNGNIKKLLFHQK
# [5] = target: Glucocorticoid receptor (Homo sapiens) (UniProt P04150); test: GR-EFC Redistribution (AID 451; calls by dose curve; further: potency means the concentration at half of the fitted maximal effect); settings: CHO-K1 GR-EFC translocation, beta-gal luminescence, 2 h
# In short: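 CHO-K1 cells stably expressing nuclear-localized β-gal enzyme acceptor and GR fused C-terminally to the enzyme donor fragment; ligand-driven nuclear translocation restores β-gal by complementation. Compounds titrated up to 46 uM final, 2 h at 37 °C; luminescence read.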
# [6] = target: Mitogen-activated protein kinase 10 (Mus musculus) (UniProt Q61831); test: JNK3 AlphaScreen Assay (AID 530; active means well fitted curve in either direction with a large enough effect, not every such curve was filed as active;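 further: kinase came from lysate of stimulated human HepG2 cells; signal reports phosphorylation of biotinylated GST-cJun 1-79 at Ser73 with 10 µM ATP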)
# In short: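 Biotinylated GST-cJun(1-79) served as substrate for JNK3 in HepG2 lysates stimulated with IL-1beta and TNF-alpha. ATP was 10 uM final, pH 7.6. Ser73 phosphorylation was quantified by AlphaScreen (680 nm excitation).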
# [7] = target: 3',5'-cyclic-AMP phosphodiesterase 4B (Homo sapiens) (UniProt Q07343); test: qHTS Assay for Inhibitors of PDE-IV (AID 607; active means well fitted activation curve with a large enough effect in the main read-out, with a control signal flat, not every such curve was filed as active)
# Chain of 3',5'-cyclic-AMP phosphodiesterase 4B (Homo sapiens) (Q07343 whole entry, looked up): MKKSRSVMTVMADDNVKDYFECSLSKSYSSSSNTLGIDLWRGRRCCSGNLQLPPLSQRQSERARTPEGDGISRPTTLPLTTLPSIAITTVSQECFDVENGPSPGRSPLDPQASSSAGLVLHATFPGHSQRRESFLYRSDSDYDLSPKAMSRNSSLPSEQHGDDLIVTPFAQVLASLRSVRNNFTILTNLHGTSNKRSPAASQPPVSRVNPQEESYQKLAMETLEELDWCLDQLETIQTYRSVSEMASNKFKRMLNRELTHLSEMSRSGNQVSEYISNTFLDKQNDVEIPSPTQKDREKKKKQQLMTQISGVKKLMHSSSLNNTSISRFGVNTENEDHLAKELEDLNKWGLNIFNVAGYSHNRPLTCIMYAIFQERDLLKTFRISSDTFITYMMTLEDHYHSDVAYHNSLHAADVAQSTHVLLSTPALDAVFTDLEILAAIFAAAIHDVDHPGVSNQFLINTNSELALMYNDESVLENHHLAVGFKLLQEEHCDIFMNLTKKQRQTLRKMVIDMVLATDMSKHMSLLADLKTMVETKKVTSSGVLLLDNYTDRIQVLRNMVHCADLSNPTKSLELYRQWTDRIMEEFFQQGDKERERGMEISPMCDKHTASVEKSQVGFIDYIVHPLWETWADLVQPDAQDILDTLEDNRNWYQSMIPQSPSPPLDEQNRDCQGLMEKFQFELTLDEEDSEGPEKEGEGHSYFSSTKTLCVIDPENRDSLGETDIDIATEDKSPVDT
# In short: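 Live HEK293 cells with a modified cyclic nucleotide-gated (CNG) channel report intracellular cAMP via membrane-potential dye fluorescence (ex 535/em 590 nm). Endogenous PDE-IV was targeted. Compounds were tested at up to 22.9 uM final; RO 20-1724 100 uM served as control.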
# [8] = target: Cytochrome P450 2C19 (Homo sapiens) (UniProt P33261); test: qHTS Assay for Inhibitors and Substrates of Cytochrome P450 2C19 (AID 899); further: nearly all actives have a fitted effect of over 60% in size; further: potency means the concentration at half of the fitted maximal effect
# Chain of Cytochrome P450 2C19 (Homo sapiens) (P33261 whole entry, looked up): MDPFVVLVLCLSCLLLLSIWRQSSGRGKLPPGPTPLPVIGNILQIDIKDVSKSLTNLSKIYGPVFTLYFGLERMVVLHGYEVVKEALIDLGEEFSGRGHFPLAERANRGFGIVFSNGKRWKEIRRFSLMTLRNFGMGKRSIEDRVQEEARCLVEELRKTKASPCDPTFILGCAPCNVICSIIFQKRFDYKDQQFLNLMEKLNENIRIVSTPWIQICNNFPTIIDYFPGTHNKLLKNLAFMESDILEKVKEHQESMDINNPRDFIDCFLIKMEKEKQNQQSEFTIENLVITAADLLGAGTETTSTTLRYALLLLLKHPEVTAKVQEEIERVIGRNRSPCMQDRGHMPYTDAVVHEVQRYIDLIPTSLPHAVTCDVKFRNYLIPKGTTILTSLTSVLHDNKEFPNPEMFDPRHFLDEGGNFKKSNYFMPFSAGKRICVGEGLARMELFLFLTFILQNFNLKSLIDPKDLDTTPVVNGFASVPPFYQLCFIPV
# In short: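 In 50mM KPO4, the reaction held 5nM enzyme and KM-level (10uM) Luciferin-H EGE; it ran 60 min at 37C after NADPH regeneration and a 10 min compound preincubation. Luminescence values were scaled to 57uM ketoconazole as complete inhibition.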
# [9] = target: DNA dC->dU-editing enzyme APOBEC-3G (Homo sapiens) (UniProt Q9HC16); test: qHTS for inhibitors of Vif-A3G interactions: Validation (AID 588379)
# Chain of DNA dC->dU-editing enzyme APOBEC-3G (Homo sapiens) (Q9HC16 whole entry, looked up): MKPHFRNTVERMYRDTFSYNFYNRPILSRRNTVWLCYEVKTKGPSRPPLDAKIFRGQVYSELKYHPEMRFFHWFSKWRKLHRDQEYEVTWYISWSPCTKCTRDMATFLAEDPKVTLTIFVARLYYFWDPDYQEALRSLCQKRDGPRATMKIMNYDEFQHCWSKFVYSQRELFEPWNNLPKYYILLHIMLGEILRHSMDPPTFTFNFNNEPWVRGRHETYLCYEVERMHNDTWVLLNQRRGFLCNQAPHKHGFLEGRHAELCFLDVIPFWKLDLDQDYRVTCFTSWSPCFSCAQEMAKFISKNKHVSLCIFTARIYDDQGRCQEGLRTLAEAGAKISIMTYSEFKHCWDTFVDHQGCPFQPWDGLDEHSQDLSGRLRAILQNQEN
# In short: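 Yellow fluorescence (Ex 488, Em 500-530) of Vif-coexpressing HeLa A3G-eYFP cells, scanned by Acumen cytometer, reports blocked A3G degradation. Cells plated at 700/well overnight at 37 deg C before compound addition, then a further overnight compound incubation at 37 deg C.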
# [10] = test system: Zika virus NS2B-NS3 protease; test: Primary screen GU AMC qHTS for Zika virus inhibitors (AID 1347154); further: nearly all actives have a fitted effect of over 70% in size; further: potency means the concentration at half of the fitted maximal effect
# In short: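 Unlinked Zika NS2B hydrophilic domain/NS3 protease domain noncovalent complex (25 nM final) in 10 mM Tris-HCl pH 8.0, 0.01% Tween 20, with AMC peptide substrate. Fluorescence (ex 340, em 450 nm) change over 15 min, room temperature; percent inhibition fitted to 4-parameter Hill equation.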
# [11] = Primary qHTS for small molecule stabilizers of the endoplasmic reticulum resident proteome: Secreted ER Calcium Modulated Protein (SERCaMP) assay (AID 1508630)
# In short: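 The SH-SY5Y reporter protocol was run at 3 concentrations up to 38.3 uM (primary) or 11 concentrations (follow-up): 16 h compound, 100 nM thapsigargin for 4 h, then extracellular luciferase luminescence.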
# [12] = target: Ubiquitin carboxyl-terminal hydrolase 1 (Homo sapiens) (UniProt O94782); test: Inhibitors of USP1/UAF1: Pilot qHTS (AID 504865);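 further: rhodamine fluorescence freed from ubiquitin-rhodamine substrate followed over time; top concentration of the series differs between compounds; nearly all actives have a fitted effect of over 35% in size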
# Chain of Ubiquitin carboxyl-terminal hydrolase 1 (Homo sapiens) (O94782 whole entry, looked up): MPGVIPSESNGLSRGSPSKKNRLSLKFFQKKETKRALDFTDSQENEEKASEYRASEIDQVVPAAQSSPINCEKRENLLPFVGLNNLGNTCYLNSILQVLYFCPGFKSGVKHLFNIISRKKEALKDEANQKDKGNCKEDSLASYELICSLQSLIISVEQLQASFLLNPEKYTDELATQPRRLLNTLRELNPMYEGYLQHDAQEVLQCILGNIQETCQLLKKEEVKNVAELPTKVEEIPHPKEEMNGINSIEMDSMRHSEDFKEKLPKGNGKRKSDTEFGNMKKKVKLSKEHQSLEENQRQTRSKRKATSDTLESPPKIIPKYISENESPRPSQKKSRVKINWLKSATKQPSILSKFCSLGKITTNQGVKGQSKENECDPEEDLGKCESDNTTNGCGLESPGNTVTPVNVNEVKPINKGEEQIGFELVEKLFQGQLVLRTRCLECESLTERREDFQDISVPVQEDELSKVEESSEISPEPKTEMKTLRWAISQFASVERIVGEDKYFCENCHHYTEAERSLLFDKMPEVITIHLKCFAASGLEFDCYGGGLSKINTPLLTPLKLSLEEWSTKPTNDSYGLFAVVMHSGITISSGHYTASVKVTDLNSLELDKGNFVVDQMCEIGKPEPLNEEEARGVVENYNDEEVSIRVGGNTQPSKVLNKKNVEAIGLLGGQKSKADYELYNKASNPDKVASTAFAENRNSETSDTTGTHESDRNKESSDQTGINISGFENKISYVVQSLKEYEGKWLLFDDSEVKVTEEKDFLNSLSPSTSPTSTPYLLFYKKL
# In short: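 1nM USP1/UAF1 + cpd, 15 min RT; start w/ Ub-Rho 150nM final; kinetic FL 480/540 nm, 6 reads q60 s. Buffer 50mM HEPES pH 7.8, 0.5mM EDTA, 1mM TCEP, 0.01% Tween-20, 0.1 mg/ml BSA.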
# [13] = target: Cytochrome P450 2D6 (Homo sapiens) (UniProt P10635); test: qHTS Assay for Inhibitors and Substrates of Cytochrome P450 2D6 (AID 891); further: nearly all actives have a fitted effect of over 60% in size; further: potency means the concentration at half of the fitted maximal effect;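 on activity change, negative = inhibition: luciferin methyl ether substrate demethylated by CYP2D6 with NADPH regeneration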
# Chain of Cytochrome P450 2D6 (Homo sapiens) (P10635 whole entry, looked up): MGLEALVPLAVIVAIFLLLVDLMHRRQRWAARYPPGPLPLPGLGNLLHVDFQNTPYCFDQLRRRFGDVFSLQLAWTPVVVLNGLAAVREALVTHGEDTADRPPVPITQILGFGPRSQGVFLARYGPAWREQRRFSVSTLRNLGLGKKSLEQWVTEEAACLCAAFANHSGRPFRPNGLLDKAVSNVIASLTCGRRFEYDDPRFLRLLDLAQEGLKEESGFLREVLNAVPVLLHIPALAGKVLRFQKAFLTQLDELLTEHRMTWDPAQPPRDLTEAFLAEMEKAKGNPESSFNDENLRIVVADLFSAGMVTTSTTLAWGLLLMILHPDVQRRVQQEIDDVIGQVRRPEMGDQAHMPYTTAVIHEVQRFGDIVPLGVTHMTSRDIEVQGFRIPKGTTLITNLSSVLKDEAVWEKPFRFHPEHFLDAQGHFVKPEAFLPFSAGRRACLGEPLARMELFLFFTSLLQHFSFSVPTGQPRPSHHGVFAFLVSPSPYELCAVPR
# In short: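 Luminescent read-out of luciferin formed by 5 nM human CYP2D6 demethylating 30 uM Luciferin-ME EGE (Km level) over 60 min at room temperature after NADPH regeneration addition. Data normalized to full inhibition by 1.43 uM quinidine.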
# [14] = target: Pyruvate kinase (Leishmania mexicana) (UniProt Q27686); test: qHTS Validation Assay for Inhibitors of Leishmania Mexicana Pyruvate Kinase (AID 945)
# In short: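 An endpoint luciferase assay: 0.2 nM LmPYK E451W turns over 0.5 mM PEP with 0.1 mM ADP for 1 h at room temperature, pH 7.2, before PKLight addition. Values are normalized to DMSO-only wells.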
# [15] = target: Pyruvate kinase PKM (Homo sapiens) (UniProt P14618); test: qHTS Assay for Activators of Human Muscle Pyruvate Kinase (AID 954; active means well fitted curve in the direction sought with a large enough effect, not every such curve was filed as active)
# In short: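 Screening used highly purified human pyruvate kinase M2 under submaximal activity, with PEP at its Km and ADP below Km. After an hour at room temperature, ATP was read by luciferase luminescence.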
# [16] = target: Alpha-galactosidase (Coffea arabica) (UniProt Q42656); test: Counterscreen for Glucocerebrosidase Inhibitors: qHTS Assay for Coffee Bean alpha-Galactosidase at pH 4.5 (AID 957)
# Chain of Alpha-galactosidase (Coffea arabica) (Q42656 whole entry, looked up): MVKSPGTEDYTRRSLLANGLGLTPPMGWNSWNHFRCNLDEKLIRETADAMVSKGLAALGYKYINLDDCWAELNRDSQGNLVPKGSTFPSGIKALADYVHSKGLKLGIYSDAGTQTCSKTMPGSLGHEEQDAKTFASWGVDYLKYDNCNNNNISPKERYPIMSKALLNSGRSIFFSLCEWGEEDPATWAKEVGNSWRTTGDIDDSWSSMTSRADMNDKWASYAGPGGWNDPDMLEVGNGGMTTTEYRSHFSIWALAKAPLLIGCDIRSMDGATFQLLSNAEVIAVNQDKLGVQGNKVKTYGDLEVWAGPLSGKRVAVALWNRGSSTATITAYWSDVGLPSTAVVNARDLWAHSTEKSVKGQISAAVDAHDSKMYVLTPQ
# In short: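 Fluorogenic read-out: 4-methylumbelliferone at Ex 365/Em 440 nm after NaOH/glycine stop (pH 10). Enzyme 2 nM, 4-MU-alpha-galactoside 80 uM, citrate buffer pH 4.5, 20 min RT; normalized to no-enzyme and enzyme controls.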
# [17] = target: Alpha-galactosidase A (Homo sapiens) (UniProt P06280); test: Counterscreen for Glucocerebrosidase Inhibitors: qHTS Assay for Human alpha-Galactosidase at pH 4.5 (AID 992)
# Chain of Alpha-galactosidase A (Homo sapiens) (P06280 whole entry, looked up): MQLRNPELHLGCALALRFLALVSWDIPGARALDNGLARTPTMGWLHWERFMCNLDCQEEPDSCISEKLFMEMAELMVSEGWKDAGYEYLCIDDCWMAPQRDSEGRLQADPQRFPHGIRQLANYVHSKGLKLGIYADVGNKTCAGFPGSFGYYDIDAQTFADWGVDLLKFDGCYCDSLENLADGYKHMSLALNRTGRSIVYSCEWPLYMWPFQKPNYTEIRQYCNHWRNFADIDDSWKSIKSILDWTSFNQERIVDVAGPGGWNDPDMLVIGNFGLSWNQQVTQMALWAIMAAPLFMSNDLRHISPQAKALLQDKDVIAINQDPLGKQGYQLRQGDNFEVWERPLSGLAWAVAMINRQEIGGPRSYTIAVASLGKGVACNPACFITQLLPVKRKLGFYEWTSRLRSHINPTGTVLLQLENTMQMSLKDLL
# In short: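 Each compound is preincubated briefly with 2 nM enzyme before substrate addition (80 uM); plates then sit 20 min at ambient temperature, are quenched with 1M NaOH/1M glycine, and read fluorometrically.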
# [18] = target: alpha-glucosidase (Oryza sativa, rice) (UniProt Q653V4); test: Counterscreen for Glucocerebrosidase Inhibitors: qHTS Assay for Rice alpha-Glucosidase at pH 5.0 (AID 997)
# In short: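 Endpoint fluorogenic assay at pH 5.0: compounds (0.7 nM to 77 uM) titrated against 4 nM rice enzyme and 400 uM 4-MU-alpha-glucoside for 20 min at room temperature; NaOH/glycine stop, read ex 365/em 440 nm, Hill-fitted AC50.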
# [19] = target: Alpha-galactosidase (Coffea arabica) (UniProt Q42656); test: Counterscreen for Glucocerebrosidase Inhibitors: qHTS Assay for Coffee Bean alpha-Galactosidase at pH 5.9 (AID 998)
# In short: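 In 50 mM citric acid pH 5.9 with 0.005% Tween-20, coffee bean enzyme hydrolyses 80 uM 4-MU alpha-D-galactopyranoside over 20 min at RT. Activity is normalized to controls; AC50 comes from Hill-modelled concentration-response data.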
smiles,measurement,setting,value
O=C1C2CCN(CC2)C1(CO)CO,"activity change, negative = inhibition",[1],3.23% [at 7.69 µM]
same,Potency,[2],inactive
same,"activity change, negative = inhibition",[3]; at 7.69 µM (top of the series),-7.28%
same,Potency,[4],> 46 µM
same,Potency,[5],> 46 µM and > 9.22 µM
same,outcome,[6],inactive
same,Potency,[7],inactive
same,Potency,[8],0.631 µM (active)
same,Potency,[9],inactive
same,Potency,[10],inactive
same,Potency,[11],inactive
O=C1Nc2cc(Cl)c(Cl)cc2N2CCNC[C@H]12,Potency,[4],> 46 µM
same,Potency,[5],> 46 µM
same,outcome,[6],inactive
same,Potency,[12],inactive
same,Potency,[9],inactive
same,Potency,[10],inactive
same,Potency,[11],inactive
CS(=O)(=O)Nc1ccc(Cc2noc(-c3ccc4[nH]cc(CCN)c4c3)n2)cc1,Potency,[2],31.6 nM (active)
same,Potency,[4],> 46 µM
same,Potency,[13],0.126 µM (active)
same,Potency,[12],inactive
same,Potency,[9],inactive
same,Potency,[10],inactive
same,Potency,[11],inactive
C/C(O)=C(/C#N)C(=O)Nc1cc(Br)ccc1Br,outcome,[1],inactive
same,Potency,[2],5.01 µM (active) and 2.51 µM (active)
same,"activity change, negative = inhibition",[3]; at 38 µM (top of the series),6.53%
same,Potency,[4],> 46 µM
same,Potency,[5],> 46 µM
same,Potency,[7],inactive
same,Potency,[13],inactive
same,Potency,[8],inactive
same,outcome,[14],inactive
same,outcome,[15],inactive
same,outcome,[16],inactive
same,outcome,[17],inactive
same,outcome,[18],inactive
same,outcome,[19],inactive
same,Potency,[9],inactive
same,Potency,[10],inactive
same,Potency,[11],inactive
NC[C@H](CP(=O)(O)O)c1ccc(Cl)cc1,outcome,[1],inactive
same,Potency,[2],inactive
same,"activity change, negative = inhibition",[3]; at 38 µM (top of the series),3.15%
same,Potency,[4],> 46 µM
same,Potency,[7],inactive
same,outcome,[14],inactive
same,outcome,[15],inactive
same,outcome,[16],inactive
same,outcome,[17],inactive
same,outcome,[18],inactive
same,outcome,[19],inactive
same,Potency,[9],inactive
same,Potency,[10],inactive
same,Potency,[11],inactive
CN(C(=O)Cc1ccccc1)[C@H](CN1CCCC1)c1ccccc1,Potency,[2],inactive
same,Potency,[4],> 46 µM
same,Potency,[5],> 46 µM
same,outcome,[6],inactive
same,Potency,[13],3.16 µM (active)
same,Potency,[12],inactive
same,Potency,[9],inactive
same,Potency,[10],inactive
same,Potency,[11],inactive
C#CCN1C(C)=C(C(=O)CCO)[C@@H](c2cccc(-n3oo3)c2)C(C(=O)OC)=C1C,Potency,[4],> 46 µM
same,Potency,[5],> 46 µM
same,Potency,[9],inactive
same,Potency,[10],inactive
same,Potency,[11],inactive
O=NN1CCCC1c1cccnc1 (stereo not given),Potency,[10],inactive
same,Potency,[11],inactive
CC[C@@H](CO)NC(=O)[C@H]1C=C2c3cccc4[nH]cc(c34)C[C@H]2N(C)C1,Potency,[4],> 46 µM
same,Potency,[5],> 46 µM
same,Potency,[7],inactive
same,Potency,[9],inactive
same,Potency,[10],29.9 µM (active)
same,Potency,[11],inactive
CC(C)(c1ccc(OCC2CO2)cc1)c1ccc(OCC2CO2)cc1 (stereo not given),Potency,[10],inactive
same,Potency,[11],inactive
COc1ccc(C[C@H]2NC[C@H](O)[C@@H]2OC(C)=O)cc1,Potency,[2],inactive
same,Potency,[4],> 46 µM
same,Potency,[5],> 46 µM
same,Potency,[7],inactive
same,Potency,[13],7.94 µM (active)
same,Potency,[8],3.16 µM (active)
same,Potency,[12],inactive
same,Potency,[9],inactive
same,Potency,[10],inactive
same,Potency,[11],inactive
